# In all, about 5,500 compounds went through this assay and about 2,000 (36%) were called active. About 18% were inconclusive and are not listed. The list shows a part of the results. Values without a mark were called inactive. No stated cut-off is given here; in the data, active means normalized growth mostly below about 0.91 (no sharp cut-off); inconclusive means no clear call, values can overlap the other calls; inactive means mostly above about 0.92.
# Assay: chemical genetic growth profiling, strain panel (AID 1159580);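 further: tested at 20 µM; growth read once vehicle control cultures reached saturation at 30 °C; 1 = growth at the plate median or of vehicle wells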
# Details: growth OD
# [1] = S. cerevisiae deletion strains, locus YBR229C, strain ROT2, stronger effect = lower value
# [2] = S. cerevisiae deletion strains, locus YDL101C, strain DUN1, stronger effect = lower value
# [3] = S. cerevisiae deletion strains, locus YDR150W, strain NUM1, stronger effect = lower value
# [4] = S. cerevisiae deletion strains, locus YEL061C, strain CIN8, stronger effect = lower value
# [5] = S. cerevisiae deletion strains, locus YHR030C, strain SLT2, stronger effect = lower value
# [6] = S. cerevisiae deletion strains, locus YJR043C, strain POL32, stronger effect = lower value
# [7] = S. cerevisiae deletion strains, locus YLR039C, strain RIC1, stronger effect = lower value
# [8] = S. cerevisiae deletion strains, locus YLR262C, strain YPT6, stronger effect = lower value
# [9] = S. cerevisiae deletion strains, locus YMR263W, strain SAP30, stronger effect = lower value
# [10] = S. cerevisiae deletion strains, locus YMR307W, strain GAS1, stronger effect = lower value
# [11] = S. cerevisiae deletion strains, locus YPL055C, strain LGE1, stronger effect = lower value
structure (smiles),measurement,setting,value
Cc1cc(I)c(C)cc1I,normalized growth,"S. cerevisiae deletion strains, locus YAL013W, strain DEP1, stronger effect = lower value",1.01
same,normalized growth,[1],0.989
same,normalized growth,"S. cerevisiae deletion strains, locus YCL061C, strain MRC1, stronger effect = lower value",0.994
same,normalized growth,[2],1.02
same,normalized growth,"S. cerevisiae deletion strains, locus YDL134C, strain PPH21, stronger effect = lower value",0.986
same,normalized growth,[3],1.04
same,normalized growth,[4],0.966
same,normalized growth,"S. cerevisiae deletion strains, locus YGR078C, strain PAC10, stronger effect = lower value",1
same,normalized growth,[5],0.805
same,normalized growth,"S. cerevisiae deletion strains, locus YHR087W, strain rtc3, stronger effect = lower value",0.979
same,normalized growth,[6],0.994
same,normalized growth,"S. cerevisiae deletion strains, locus YJR075W, strain HOC1, stronger effect = lower value",0.976
same,normalized growth,[7],0.955
same,normalized growth,"S. cerevisiae deletion strains, locus YLR058C, strain SHM2 (second series), stronger effect = lower value",0.992
same,normalized growth,"S. cerevisiae deletion strains, locus YLR085C, strain ARP6, stronger effect = lower value",0.953
same,normalized growth,[8],0.872
same,normalized growth,"S. cerevisiae deletion strains, locus YML094W, strain GIM5, stronger effect = lower value",0.95
same,normalized growth,"S. cerevisiae deletion strains, locus YMR219W, strain ESC1, stronger effect = lower value",1
same,normalized growth,[9],0.976
same,normalized growth,[10],0.7
same,normalized growth,"S. cerevisiae deletion strains, locus YNL153C, strain GIM3, stronger effect = lower value",0.984
same,normalized growth,"S. cerevisiae deletion strains, locus YNL298W, strain CLA4 (second series), stronger effect = lower value",0.935
same,normalized growth,"S. cerevisiae deletion strains, locus YNL322C, strain KRE1, stronger effect = lower value",1
same,normalized growth,"S. cerevisiae deletion strains, locus YNR030W, strain Alg12, stronger effect = lower value",0.943
same,normalized growth,[11],0.966
same,normalized growth,"S. cerevisiae deletion strains, locus YPL241C, strain CIN2, stronger effect = lower value",0.978
same,normalized growth,"S. cerevisiae deletion strains, locus YPR135W, strain CTF4, stronger effect = lower value",0.925
CCC/C=C1\OC(=O)C2=C1CCC=C2,normalized growth,"S. cerevisiae deletion strains, locus YBR021W, strain FUR4, stronger effect = lower value",0.967
same,normalized growth,[1],1.01
same,normalized growth,"S. cerevisiae deletion strains, locus YCL029C, strain bik1, stronger effect = lower value",0.978
same,normalized growth,"S. cerevisiae deletion strains, locus YDL035C, strain GPR1, stronger effect = lower value",0.952
same,normalized growth,"S. cerevisiae deletion strains, locus YDL074C, strain BRE1, stronger effect = lower value",0.945
same,normalized growth,[2],0.984
same,normalized growth,"S. cerevisiae deletion strains, locus YDL185W, strain tfp1, stronger effect = lower value",0.986
same,normalized growth,"S. cerevisiae deletion strains, locus YDL192W, strain arf1, stronger effect = lower value",0.972
same,normalized growth,"S. cerevisiae deletion strains, locus YDR101C, strain arx1, stronger effect = lower value",0.949
same,normalized growth,[3],1.02
same,normalized growth,"S. cerevisiae deletion strains, locus YDR162C, strain NBP2, stronger effect = lower value",0.993
same,normalized growth,"S. cerevisiae deletion strains, locus YDR318W, strain mcm21, stronger effect = lower value",0.998
same,normalized growth,"S. cerevisiae deletion strains, locus YDR388W, stronger effect = lower value",0.978
same,normalized growth,"S. cerevisiae deletion strains, locus YDR502C, strain sam2, stronger effect = lower value",0.957
same,normalized growth,[4],1
same,normalized growth,"S. cerevisiae deletion strains, locus YER110C, stronger effect = lower value",0.971
same,normalized growth,"S. cerevisiae deletion strains, locus YER155C, strain BEM2, stronger effect = lower value",1.03
same,normalized growth,"S. cerevisiae deletion strains, locus YER167W, strain BCK2, stronger effect = lower value",0.998
same,normalized growth,"S. cerevisiae deletion strains, locus YGL078C, strain dbp3, stronger effect = lower value",0.963
same,normalized growth,"S. cerevisiae deletion strains, locus YGL086W, strain mad1, stronger effect = lower value",0.929 (active)
same,normalized growth,"S. cerevisiae deletion strains, locus YGL248W, strain PDE1, stronger effect = lower value",0.975
same,normalized growth,"S. cerevisiae deletion strains, locus YGR135W, strain pre9, stronger effect = lower value",0.965
same,normalized growth,"S. cerevisiae deletion strains, locus YGR252W, strain gcn5, stronger effect = lower value",0.974
same,normalized growth,[5],1.02
same,normalized growth,"S. cerevisiae deletion strains, locus YHR079C, strain IRE1 (second series), stronger effect = lower value",0.987
same,normalized growth,"S. cerevisiae deletion strains, locus YHR094C, strain hxt1, stronger effect = lower value",0.982
same,normalized growth,"S. cerevisiae deletion strains, locus YHR129C, strain ARP1, stronger effect = lower value",0.989
same,normalized growth,"S. cerevisiae deletion strains, locus YHR200W, strain rpn10, stronger effect = lower value",0.986
same,normalized growth,"S. cerevisiae deletion strains, locus YIL066C, strain RNR3, stronger effect = lower value",0.97
same,normalized growth,"S. cerevisiae deletion strains, locus YIL073C, strain SPO22, stronger effect = lower value",0.93
same,normalized growth,"S. cerevisiae deletion strains, locus YIL125W, strain kgd1, stronger effect = lower value",0.973
same,normalized growth,"S. cerevisiae deletion strains, locus YIR030C, strain dcg1, stronger effect = lower value",0.988
same,normalized growth,"S. cerevisiae deletion strains, locus YJL095W, strain BCK1, stronger effect = lower value",0.968
same,normalized growth,"S. cerevisiae deletion strains, locus YJL134W, strain LCB3, stronger effect = lower value",1.01
same,normalized growth,"S. cerevisiae deletion strains, locus YJL168C, strain set2, stronger effect = lower value",0.986
same,normalized growth,"S. cerevisiae deletion strains, locus YJL187C, strain SWE1 (second series), stronger effect = lower value",0.99
same,normalized growth,[6],0.956
same,normalized growth,"S. cerevisiae deletion strains, locus YKL009W, strain mrt4, stronger effect = lower value",0.868 (active)
same,normalized growth,"S. cerevisiae deletion strains, locus YKL068W, stronger effect = lower value",0.994
same,normalized growth,"S. cerevisiae deletion strains, locus YKL085W, strain MDH1 (second series), stronger effect = lower value",0.958
same,normalized growth,"S. cerevisiae deletion strains, locus YKL085W, strain MDH1, stronger effect = lower value",0.958
same,normalized growth,"S. cerevisiae deletion strains, locus YKR001C, strain vps1, stronger effect = lower value",0.963
same,normalized growth,[7],0.848
same,normalized growth,"S. cerevisiae deletion strains, locus YLR058C, strain SHM2, stronger effect = lower value",1
same,normalized growth,"S. cerevisiae deletion strains, locus YLR102C, strain apc9, stronger effect = lower value",0.988
same,normalized growth,[8],0.816
same,normalized growth,"S. cerevisiae deletion strains, locus YLR268W, strain sec22, stronger effect = lower value",0.953
same,normalized growth,"S. cerevisiae deletion strains, locus YLR330W, strain CHS5, stronger effect = lower value",1.01
same,normalized growth,"S. cerevisiae deletion strains, locus YLR342W, strain FKS1 (second series), stronger effect = lower value",0.97
same,normalized growth,"S. cerevisiae deletion strains, locus YLR371W, strain rom2, stronger effect = lower value",0.998
same,normalized growth,"S. cerevisiae deletion strains, locus YLR418C, strain cdc73, stronger effect = lower value",0.959
same,normalized growth,"S. cerevisiae deletion strains, locus YML016C, strain PPZ1, stronger effect = lower value",1
same,normalized growth,"S. cerevisiae deletion strains, locus YML032C, strain rad52, stronger effect = lower value",1
same,normalized growth,"S. cerevisiae deletion strains, locus YML124C, strain tub3, stronger effect = lower value",0.987
same,normalized growth,"S. cerevisiae deletion strains, locus YMR078C, strain ctf18, stronger effect = lower value",0.959
same,normalized growth,"S. cerevisiae deletion strains, locus YMR223W, strain ubp8, stronger effect = lower value",0.979
same,normalized growth,[9],1
same,normalized growth,[10],1.02
same,normalized growth,"S. cerevisiae deletion strains, locus YNL067W, strain RPL9B, stronger effect = lower value",0.965
same,normalized growth,"S. cerevisiae deletion strains, locus YNL233W, strain BNI4, stronger effect = lower value",0.992
same,normalized growth,"S. cerevisiae deletion strains, locus YNL250W, strain rad50, stronger effect = lower value",1.01
same,normalized growth,"S. cerevisiae deletion strains, locus YNL271C, strain bni1, stronger effect = lower value",0.971
same,normalized growth,"S. cerevisiae deletion strains, locus YNL298W, strain CLA4, stronger effect = lower value",0.959
same,normalized growth,"S. cerevisiae deletion strains, locus YNL307C, strain MCK1, stronger effect = lower value",0.969
same,normalized growth,"S. cerevisiae deletion strains, locus YNR052C, strain pop2, stronger effect = lower value",1.01
same,normalized growth,"S. cerevisiae deletion strains, locus YOL012C, strain htz1",1.31
same,normalized growth,"S. cerevisiae deletion strains, locus YOL147C, strain pex11, stronger effect = lower value",0.986
same,normalized growth,"S. cerevisiae deletion strains, locus YOR061W, strain CKA2, stronger effect = lower value",0.996
same,normalized growth,"S. cerevisiae deletion strains, locus YOR069W, strain VPS5, stronger effect = lower value",0.998
same,normalized growth,"S. cerevisiae deletion strains, locus YOR136W, strain idh2, stronger effect = lower value",0.98
same,normalized growth,"S. cerevisiae deletion strains, locus YOR144C, strain elg1, stronger effect = lower value",0.987
same,normalized growth,"S. cerevisiae deletion strains, locus YOR184W, strain ser1, stronger effect = lower value",0.926
same,normalized growth,"S. cerevisiae deletion strains, locus YOR316C, strain cot1, stronger effect = lower value",0.976
same,normalized growth,[11],0.969
same,normalized growth,"S. cerevisiae deletion strains, locus YPR119W, strain clb2, stronger effect = lower value",0.983
same,normalized growth,"S. cerevisiae deletion strains, locus YPR141C, strain kar3, stronger effect = lower value",0.977
same,normalized growth,"S. cerevisiae deletion strains, locus YPR163C, strain tif3, stronger effect = lower value",0.97
same,normalized growth,"S. cerevisiae deletion strains, locus YPR167C, strain met16, stronger effect = lower value",0.996
same,normalized growth,"S. cerevisiae deletion strains, strain wtn01, stronger effect = lower value",0.965
same,normalized growth,"S. cerevisiae strains, strain wild type, stronger effect = lower value",0.988

# — PubChem BioAssay AID1159580 (chemical genetic matrix, 2015)
